# Screening results from PubChem BioAssay.
# In the library only some 20% were active in any assay of this set; here they are far more common.
# CHX counter: affects cycloheximide protein synthesis inhibition readout, counter-screen | cell reporter, cycloheximide protein synthesis inhibition counterscreen | max response, % | 300,000 tested, 12% active | AID 2314; in the data active = max response mostly above about 13%, no sharp cut-off; inactive = mostly below about 14%; also: read at 38.3 µM for the half of the compounds with a filed dose
# Shiga inhibitor: blocks Shiga toxin action in Vero cells; inhibition, % at 38.7 µM; Vero cells, Shiga toxin protein synthesis inhibition reporter; 290,000 tested, 9.2% active; in the data active = inhibition mostly above about 28%, no sharp cut-off; inactive = mostly below about 43%
# HCMV inh: inhibitors of human cytomegalovirus; HFF cells, HCMV-luciferase reporter, 72 h; stronger effect = lower value; activity change, negative = inhibition, % at 57.5 µM; 410,000 tested, 4.5% active; AID 1259415; in the data active = activity change below about -60%; inconclusive = no clear call, values can overlap the other calls; inactive = above about -39%
#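 Screen run at 2 compound doses on HFFs infected with reporter HCMV, MOI 1 PFU/cell. Luciferase activity from cell lysates at 72 h post infection gave inhibition relative to buffer-only and Salinomycin wells.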
# Pf growth 96h: inhibits malaria parasite growth, 96 h | P. falciparum luciferase reporter growth, 96 h | Potency, µM (titrated, usually from 28.7 µM), most hits filed as inhibitors | 320,000 tested, 6.9% active
#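 Two parasite generations (96 h, 37 C, 5% CO2) of compound exposure in infected erythrocytes (0.05% parasitemia, 2% hematocrit). Luciferase-reporter P. falciparum; decreased luminescence indicates inhibited growth, aimed at apicoplast-acting delayed death.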
# Pf growth 48h: inhibits P. falciparum growth in the first generation, 48 h; P. falciparum luciferase growth in erythrocytes, 48 h; Potency, µM (doses to about 28.7 µM), usual class: inhibitors; 310,000 tested, 5.9% active; AID 504832
#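 Luciferase-expressing parasites in RBCs, 2% Hct / 0.1% parasitemia final; RPMI 1640 + 0.5% Albumax; 37 C, 5% CO2, one generation; luminescence read-out, lower signal = inhibition.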
# A number is an active result; . = inactive; ? = inconclusive; / = no result shown; + = active, no number. Unless noted, calls follow the shape of the dose curve; as a rule, active = well fitted inhibition curve with a large enough effect; inconclusive = small, poorly fitted or top-dose-only effect, or another doubt; inactive = no such curve, though single readings can be large or run the other way.
SMILES,CHX counter,Shiga inhibitor,HCMV inh,Pf growth 96h,Pf growth 48h
O/N=C/c1ccnc(SCc2ccccc2)n1,31.3,64.3,.,.,.
Cc1cccc(N(C(=O)CNC(=O)c2ccco2)C(C(=O)NC2CCCCC2)c2cccnc2)c1 (centres undefined),.,.,.,?,.
COc1ccccc1C(=O)n1nc(-c2ccccc2)nc1NCc1ccco1,20.6,.,.,.,.
CC1CC(C)CN(c2ncnc3c2cnn3-c2ccc(Cl)cc2)C1 (centres undefined),59,105,?,.,.
CC12CCCCCC3=CC(=O)C=C[C@]31OCC2 (some centres undefined),/,/,.,/,/
COc1cccc(CN2C(=O)C3CCCN3c3ccc(S(=O)(=O)N4CCOCC4)cc32)c1 (centres undefined),.,.,/,1.2µM,1µM
Cc1cc(C)cc(NC(=O)c2cccc3c2C(=O)N(C2CCCCC2)C3)c1,.,.,.,12µM,?
Cn1c(N)c(C(=O)CSc2ncn[nH]2)c(=O)n(C)c1=O,.,.,?,.,.
CCSc1nnc2n(-c3ccc(OC)cc3)c(=O)c3c4c(sc3n12)CCCC4,.,.,-85,.,/
O=C(Nc1cccc(S(=O)(=O)N2CCCCC2)c1)C1CC1,/,/,.,.,.
Cc1cc(C)n(-c2nc(Nc3ccccc3C)nc(-n3nc(C)cc3C)n2)n1,.,.,-97,1µM,2.3µM
Cc1cccc(C)c1NC(=O)CN1C(=O)c2ccccc2Sc2ncccc21,/,/,.,/,/
COc1ccc(C(C)=O)cc1CSc1ccccn1,.,.,.,.,?
O=C(COc1ccccc1)Nc1ccncc1Cl,51.6,92.3,.,.,.
CC1=NN(C(=O)c2ccco2)C(O)(c2ccccc2)C1 (centres undefined),45,80,.,?,?
CN(C(=O)n1cnc2ccccc21)c1ccccc1,.,.,.,.,.
Clc1cccc(CN2CCC(Cc3ccccc3)CC2)c1,.,.,.,.,.
COc1ccc(C(=O)OCC(=O)NCc2ccco2)cc1S(=O)(=O)N1CCN(c2cccc(Cl)c2)CC1,.,.,.,/,.
O=C(CNCc1ccc(Cl)cc1)N1CCc2ccccc2C1,.,.,.,.,/
Cc1ccc(NC(=O)C2CCCN(c3nnc(-n4c(C)ccc4C)s3)C2)cc1Cl (centres undefined),/,/,.,/,/
CC(C)(C)OC(=O)N1CCC(c2c(C(=O)NCc3ccccc3)cnn2-c2ccc(F)cc2)CC1,/,/,.,/,/
N#Cc1ccc(Cl)cc1NC(=O)CN1C(=O)C(=O)N(CCC2=CCCCC2)C1=O,/,/,.,/,/
Cc1cccc(OCc2ccc(C(=O)N3CCOCC3)o2)c1,.,.,.,.,.
N/C(=N\OC(=O)COc1ccc2ccccc2c1Br)c1ccncc1,23.5,91.3,/,.,.
Cc1noc(C)c1COc1ccc(C(=O)OCC(=O)Nc2ccc3c(c2)OCO3)cc1,.,.,.,.,.
SMILES,CHX counter,Shiga inhibitor,HCMV inh,Pf growth 96h,Pf growth 48h
COC(=O)N1N=C(c2ccccc2)CC1(O)C(F)(F)F (centres undefined),38.6,105.6,.,.,.
O=C1c2ccccc2C(=O)N1Cc1nc(-c2ccccn2)no1,46,47,.,.,.
CCc1c(C)nc2ncnn2c1N1CCC(C(=O)N2CCN(c3ccc(F)cc3)CC2)CC1,.,.,-88,?,?
COc1cccc(CN2CCC(N(CCc3ccccc3)Cc3ccccc3)CC2)c1OC,.,.,-64,.,?
O=C(NN=Cc1cc(=O)[nH]c(=O)[nH]1)c1ccncc1,/,/,-68,/,/
Cc1cccc(-n2ncc3c2CCCC3NC(=O)CN2CCOC2=O)c1C (centres undefined),.,.,.,.,.
CCOc1nc(Nc2ccc(OC)cc2)nc(OCC)n1,.,.,.,/,.
CCN1CCN(C(=O)C2CCN(S(=O)(=O)c3ccc(SC)cc3)CC2)CC1,.,.,.,.,.
CCc1nnc(NS(=O)(=O)c2ccc(Nc3ccc([N+](=O)[O-])c4nonc34)cc2)s1,.,.,?,?,.
CCOC(=O)C1=CC[C@H]2c3c(c4ccc(OC)cc4n3C)C(=O)C1N2S(=O)(=O)c1ccc(C)cc1,/,/,.,?,?
COc1ccc(-c2cc(C#N)nc(Cl)n2)cc1,.,.,.,.,.
COc1cccc(-c2c(C#N)c(N)nc3c2c(C)nn3-c2ccccc2)c1O,.,.,.,0.52µM,0.37µM
c1ccc(Nc2nnc(-c3cccnc3)s2)cc1,42,69,.,.,/
Cc1ccc(OCC(=O)N2CCc3ccccc3C2)c(C)c1,10.6,.,.,.,.
Cc1ccccc1OCCn1c(=S)[nH]c2ccccc21,.,.,.,.,?
CC(=O)Nc1ccc2nc(NC(=O)CN3CCOCC3)sc2c1,.,.,.,.,.
CCOC(=O)C1CCCN(CC(=O)Nc2ccc(C(=O)Nc3ccccc3OC)cc2)C1 (centres undefined),/,/,.,?,12µM
CCCc1cc(=O)n2nc(N3CCC(C(=O)N4CCN(c5ccc(OC)cc5)CC4)CC3)sc2n1,.,.,-86.8,.,.
COc1ccc2cc(-c3[nH]ncc3CN3CCCCO3)ccc2c1,20,57,.,.,.
COc1ccc(-c2cc(C#N)nc(NN)n2)cc1,.,.,.,2.94µM,?
